Bioassay records as filed in PubChem BioAssay.
Rows were chosen to be rich in hits. Some 10% of all compounds tested hit in one or more screens of this group.
NIH3T3 tox: Cytotoxic Profiling in NIH 3T3 Cell Line of Diverse Libraries Using Quantitative High-Throughput Screening; NIH 3T3 viability, CellTiter-Glo ATP luminescence, 48-72 h; Potency, µM (doses to about 96.7 µM), usual class: inhibitors; hit rate 4.3% among 94,000; further: nearly all actives have a fitted effect of over 55% in size
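First NIH 3T3 cells are plated at 400 cells/well; next compound is pinned in; then plates incubate 48 or 72 hr at 37 °C; finally CellTiter-Glo is added and luminescence read after 10 min.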
GPT2 inh: Primary qHTS assay for inhibitors of Glutamate pyruvate transaminase 2 (GPT2); Alanine aminotransferase 2 (Homo sapiens), Q8TD30; Recombinant GPT2, coupled pyruvate oxidase/HRP Amplex Red fluorescence; Potency, µM (series often up to 57.7 µM), most hits filed as inhibitors; hit rate 0.25% among 100,000; further: nearly all actives have a fitted effect of over 60% in size
Target sequence (Q8TD30 whole entry, looked up): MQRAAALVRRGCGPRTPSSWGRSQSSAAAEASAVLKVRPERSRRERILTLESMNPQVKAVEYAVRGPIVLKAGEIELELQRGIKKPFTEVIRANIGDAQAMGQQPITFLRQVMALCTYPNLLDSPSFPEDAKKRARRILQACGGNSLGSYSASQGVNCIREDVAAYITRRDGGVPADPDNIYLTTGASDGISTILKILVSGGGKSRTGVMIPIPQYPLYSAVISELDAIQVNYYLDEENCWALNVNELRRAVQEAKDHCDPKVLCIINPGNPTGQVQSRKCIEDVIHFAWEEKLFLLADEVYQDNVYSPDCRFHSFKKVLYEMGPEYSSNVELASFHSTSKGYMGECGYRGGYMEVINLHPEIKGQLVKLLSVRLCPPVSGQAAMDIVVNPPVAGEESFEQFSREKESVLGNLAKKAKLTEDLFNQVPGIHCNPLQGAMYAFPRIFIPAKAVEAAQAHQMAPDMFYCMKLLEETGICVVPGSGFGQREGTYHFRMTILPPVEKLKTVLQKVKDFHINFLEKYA
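Fluorescence of coupled pyruvate oxidase/HRP/Amplex Red system (50uM Amplex, 30 min, dark) reports pyruvate formed by GPT2. Enzyme reaction: 10ng/uL GPT2, 2mM L-alanine, 250uM a-KG, 30 min room temperature, pH 7.5; 50uM AOA control.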
HEK293 tox: Cytotoxic Profiling in HEK 293 Cell Line of Diverse Libraries Using Quantitative High-Throughput Screening | HEK 293 viability, ATP luminescence (CellTiter-Glo), 48-72 h | Potency, µM (series often up to 115 µM), usual class: inhibitors | hit rate 6.6% among 94,000; further: nearly all actives have a fitted effect of over 60% in size
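CellTiter-Glo luminescence (cellular ATP) was read after 48 or 72 hr of compound exposure at 37 degree Celsius. Cells were HEK 293 plated at 250 cells/well.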
hNpr1 antagonist: Natriuretic polypeptide receptor (hNpr1) antagonism - Primary qHTS; HEK293 hNpr1 GloSensor cGMP, ANP-stimulated luminescence; Potency, µM (doses to about 46.3 µM), usual class: inhibitors; hit rate 1.6% among 76,000; AID 1347048, 2019; calls by dose curve; further: nearly all actives have a fitted effect of over 60% in size
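HEK293 cells stably expressing human Npr1 and cGMP GloSensor pGS-40F, loaded 2 h with 2% GloSensor reagent, given compound 30 min at room temperature. Luminescence read before and 20 min after 0.1 nM hNppA.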
FLuc inh: Firefly luciferase inhibition profiling of diverse chemical library using quantitative high-throughput screening; Potency, µM (titrated, usually from 115 µM), actives largely listed as inhibitors; purified P. pyralis luciferase, luminescence, biochemical; AID 1347043, 2019; hit rate 2.5% among 76,000; Luciferin 4-monooxygenase (Photinus pyralis), P08659; further: nearly all actives have a fitted effect of over 65% in size
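Luminescence read by CCD imager after adding enzyme (10nM final) to wells holding compound, titrated in qHTS. Substrates 10uM each D-luciferin and ATP; buffer 50mM Tris acetate pH 7.5, 10mM Mg acetate, Tween-20, BSA.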
Numbers stand for hits; . = inactive; ? = inconclusive; / = not tested or not shown; ! = not confirmed by another sample. Unless noted, the call rests on the fitted dose curve; in most records, active means well fitted curve in the direction sought with a large enough effect; inconclusive means small, poorly fitted or top-dose-only effect, or another doubt; inactive means no such curve, though single readings can be large; an effect the other way counts as inactive or inconclusive.

SMILES | NIH3T3 tox | GPT2 inh | HEK293 tox | hNpr1 antagonist | FLuc inh
COc1cccc(CNC(=O)CN2C(=O)NC3(CCCCC3)C2=O)c1 | . | . | . | . | .
CC1=C[C@@H](CN2CCC(CO)CC2)[C@H](C(C)C)C[C@H]1Cc1nnc(-c2ccncc2)o1 | . | . | . | . | .
O=C(NC1CCN(c2nccc(Nc3ccccc3Cl)n2)CC1)C1CC1 | 28.2µM | . | ? | / | /
COc1ccc(C(=O)N2CCCC(C(=O)N3CCC(c4nc5ccncc5[nH]4)C3)C2)cc1 (centres undefined) | . | . | . | / | /
CCn1ncc(CN(C)C(=O)c2c(C)oc3c2CN(Cc2ccc(OC)cc2)CC3)c1C | ? | . | ? | . | .
COc1cccc(C(=O)Nc2cccc(-c3nnc4n3CCCC4)c2)c1OC | ? | . | . | . | .
CC(C)C[C@@H]1N[C@H](C(=O)NCC2CC2)Cc2c[nH]c3cccc1c23 | ? | . | 35µM | . | .
CCS(=O)(=O)N1CCC2(CC1)c1[nH]c3ccccc3c1CCN2C | . | . | ? | . | .
O=C1Nc2ccccc2CC12CCN(Cc1ccc(F)cc1)C2 (centres undefined) | . | . | 71µM | . | .
Cc1ccsc1CN1CC(Oc2ccc(-c3noc(C4CCOCC4)n3)cc2)C1 | 40µM | . | 20µM | / | /
COCc1cc(=O)n(CC(=O)Nc2cccc(OC)c2)c(N2CCOCC2)n1 | . | . | . | . | .
CCOC(=O)c1ccccc1NC(=O)CN1C(=O)NC(c2ccc(C)cc2)C2=C1COC2=O (centres undefined) | ? | . | 31.6µM | . | .
CC(C)CCN1CCOc2cc([S+](=O)([O-])Nc3cccnc3)ccc2C1 | 28µM | . | ? | . | .
O=C(c1ccccc1F)N1CC(Oc2ccc(F)cc2F)C1 | . | . | . | / | /
OCc1ccc(CN2CCC[C@H]2c2nc(-c3ccc(N4CCOCC4)nc3)no2)o1 | . | . | ? | . | .
O=C(COc1ccc(F)cc1)N1CC(c2noc(COc3ccccc3)n2)C1 | ? | . | ? | . | .
O=C(c1ccncc1)N1CCC2(CC1)CC(c1cccc(C(F)(F)F)c1)=NO2 | . | / | 89.1µM | / | /
COc1ccc2nc(C[C@@H]3C[C@@H](C(C)C)[C@H](CN(Cc4ccccc4F)Cc4ccccc4F)C=C3C)[nH]c2c1 | 14µM | . | ? | . | .
CN(Cc1ccccc1)Cc1cn([C@H]2CO[C@H]3[C@@H]2OC[C@@H]3NS(=O)(=O)c2cccs2)nn1 | ? | . | ? | . | .
OCc1ccc(CN2Cc3[nH]cnc3C[C@H]2c2nc(-c3ccncc3)no2)o1 | . | . | . | . | ?
O=C(NCc1ccccc1Cl)C1CCCN(Cc2cccc(-c3ccsc3)c2)C1 (centres undefined) | 13µM | / | 22µM | / | /
O=C(c1ccn[nH]1)N1CC=C(c2cnc3cnc(-c4ccccc4)cn23)CC1 | 22µM | . | . | . | .
CN(Cc1ccccc1Cl)Cc1cccn1C | . | . | . | . | .
Cn1c(CN2CCN(c3ccc(C#N)cn3)CC2)nnc1C1CC(N)C1 (centres undefined) | . | . | . | . | .
CC1(CCCCc2ccccc2)COc2ccc(C(=O)NCc3cccnc3)cc2N1 (centres undefined) | ? | . | ? | . | .
Cc1cc(C)cc(-c2ccc(CN3CCCC(NC(=O)C4CC4)C3)cc2)c1 (centres undefined) | . | . | . | / | /
OC1CC(c2cc(NCCSC3CCCCC3)ncn2)C1 (centres undefined) | ? | . | ? | 13µM | ?
CC(C)C(=O)Nc1ncc(-c2cc(C(F)F)nn2-c2c(Cl)cccc2Cl)s1 | / | 10µM! | / | / | /
